ST2 inh – inhibitors of human ST2 (IL1RL1) binding to IL-33, primary screen, biochemical, AlphaLISA; Interleukin-1 receptor-like 1 (Homo sapiens), Q01638; AlphaLISA ST2-Fc/biotin-IL-33 interaction, 1 h; inhibition, % for hits at 17 µM; 78,000 compounds, 2.3% hits; AID 1259354, 2018; in the data active = inhibition above about 30%
Target sequence (Q01638 whole entry, looked up): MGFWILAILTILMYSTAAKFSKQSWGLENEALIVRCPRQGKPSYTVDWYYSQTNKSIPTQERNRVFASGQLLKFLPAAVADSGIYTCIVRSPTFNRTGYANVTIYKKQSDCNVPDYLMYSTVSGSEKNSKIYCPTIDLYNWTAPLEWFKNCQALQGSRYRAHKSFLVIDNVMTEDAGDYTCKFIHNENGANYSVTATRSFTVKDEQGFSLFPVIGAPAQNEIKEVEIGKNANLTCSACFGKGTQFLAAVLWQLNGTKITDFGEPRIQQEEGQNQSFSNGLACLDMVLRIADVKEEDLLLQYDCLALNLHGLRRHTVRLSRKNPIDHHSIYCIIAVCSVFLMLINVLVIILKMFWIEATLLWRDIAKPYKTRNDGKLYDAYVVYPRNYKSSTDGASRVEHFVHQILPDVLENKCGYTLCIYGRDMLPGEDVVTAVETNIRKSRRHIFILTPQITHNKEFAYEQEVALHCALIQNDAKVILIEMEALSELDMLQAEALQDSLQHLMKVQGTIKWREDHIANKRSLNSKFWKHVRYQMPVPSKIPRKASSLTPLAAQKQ
Of the large screens only hits and unclear results are named; the others gave an inactive call. Many of the other results were omitted from the sample, so hits are more common in it than they were.

COc1ccc(Br)cc1C1CC(=O)Nc2c1cc(Br)c1ccccc21 (stereo not drawn)	none
Cc1ccc(CNC(=O)C2CCN(c3ccc(-c4cccs4)nn3)CC2)o1	none
CN(C)c1ccc(C(O)(c2ccc(N(C)C)cc2)c2ccc(N(C)C)cc2)cc1	ST2 inh 97%
COc1ccc(OC)c(-c2ncnn2-c2sc3c(c2C#N)CCCCC3)c1	ST2 inh 34.0%
Cc1ccccc1NC1=CC(=O)CC(C)(C)C1	none
CC(Nc1cc(N2CCN(S(=O)(=O)N(C)C)CC2)ccc1[N+](=O)[O-])c1ccccc1 (stereo not drawn)	ST2 inh 30%
Cc1nc2ccccc2n1CCC(=O)N1CCC(O)(CN(C)C)C1 (stereo not drawn)	none
COc1ccc(N(C(=O)COc2ccc(Cl)cc2)C2C=CS(=O)(=O)C2)c(OC)c1 (stereo not drawn)	none
O=C(Nc1c[nH]c(=O)[nH]c1=O)c1cccc(N2C(=O)CCC2=O)c1	none
Cc1ccnc(NS(=O)(=O)c2ccc(NC(=O)c3cccc([N+](=O)[O-])c3)cc2)n1	none
C[C@H]1[C@@H]2[C@@H](O)[C@H]([C@H](C)C(=O)N3CCOCC3)CC[C@@]2(C)CC[C@@H]1NC(=O)c1cncnc1	none
COc1ccc2nc(N3CCN(c4ccccc4)CC3)sc2c1	none
CCc1ccc(C(=O)c2c[nH]c3ccc(F)cc3c2=O)cc1	ST2 inh 42%
CS(=O)(=O)c1ccc2nc(NC(=O)/C=C/c3ccc(Cl)cc3)sc2c1	none
O=C(NCc1ccc2c(c1)OCO2)c1ccc(NC2=NC3CS(=O)(=O)CC3S2)cc1 (stereo not drawn)	none
COC(=O)c1cc(C[C@H]2CNCC[C@H]2CC(=O)O)no1	ST2 inh 77%
CN1C[C@@H](NS(=O)(=O)c2ccccc2)C[C@H]1c1nc(-c2ccccc2)no1	none
O=c1c2ccccc2nc(/C=C/c2ccc3c(c2)OCO3)n1-c1ccc([N+](=O)[O-])cc1	none
CC1CCc2cc(F)ccc2N1S(=O)(=O)c1ccc2c(c1)CCN2C(=O)C1CC1 (stereo not drawn)	none
O=c1c(Oc2ccccc2)c(C(F)(F)F)oc2c3c(ccc12)OCO3	none
CCOC(=O)CN(C)C(=O)c1cn(CCCc2ccccc2)nn1	none
CC(C)(C)CC(=O)N[C@@H]1C=C(C(=O)NCCC(N)=O)C[C@@H](O)[C@@H]1O	ST2 inh 83.0%
COc1ccc(OCCn2c(NC(C)=O)nc3ccccc32)cc1	none
CCC1=NN(C(=O)c2ccc(Cl)cc2)C(O)(c2ccc(Br)cc2)C1 (stereo not drawn)	none
O=[N+]([O-])c1ccc(-c2cn3cc(Br)ccc3n2)cc1	ST2 inh 31%
NC1CC(=O)N(Cc2ccccc2Cl)C1 (stereo not drawn)	none
c1ccc(CCCN2CCOCC2)cc1	none
CSc1cccc(NS(=O)(=O)c2cc(Br)cc3c2N(C(C)=O)C(C)C3)c1 (stereo not drawn)	none
CC(=O)Nc1nc(C)c(-c2csc(Nc3ccc(Br)cc3)n2)s1	none
O=C(O)CCC(=O)N1CC[C@H](c2nc3ccccc3s2)C1	none
O=C1CCC(C(=O)N2CCCCCCC2)CN1CCc1ccccc1 (stereo not drawn)	none
Cc1c(Cl)c([N+](=O)[O-])cc([N+](=O)[O-])c1N1CCCC1	ST2 inh 40.0%
Cc1ccc(NC(=O)COc2ccc(Cl)cc2)c([N+](=O)[O-])c1	none
Cc1ccc(NC2CCCN(C(=O)c3scc4c3OCCO4)C2)cc1C (stereo not drawn)	none
O=C1CCCC2=C1C(c1ccc3c(c1)OCO3)c1c(nc(SCc3ccccc3F)[nH]c1=O)N2 (stereo not drawn)	none
O=c1/c(=C/c2cccc([N+](=O)[O-])c2)sc2n1CN(c1cccc(F)c1)CN=2	none
O=C(Nc1cccc(Cl)c1)C1CCN(S(=O)(=O)c2cccc3cccnc23)CC1	none
CSc1ccc(-c2nc(CN3CCN(C)C(CCO)C3)c(C)o2)cc1 (stereo not drawn)	none
Cc1cc(C)n(Cc2cc(C(=O)N(C)C(C)c3cccs3)n[nH]2)n1 (stereo not drawn)	none
COc1ccc(OC)c(Nc2nc(-c3sc(N)nc3C)cs2)c1	ST2 inh 36.0%
CCN(CCCNC(=O)Cc1cn(C)c2ccccc12)c1ccccc1	none
CCNC(=O)c1c(NC(=O)COc2ccc([N+](=O)[O-])cc2)sc2c1CCCC2	none
Cc1ccc(C(=O)CN2C3=NCCCN3c3ccccc32)cc1	none
CCOc1ccc(-c2nc3s/c(=C\C=C\c4ccccc4OC)c(=O)n3n2)cc1	none
CC(=O)Nc1ccc(OCc2ccccc2)cc1	none
CN(C)S(=O)(=O)c1ccccc1	none
O=C(Nc1ccccc1)c1ccc(S(=O)(=O)N2CCCCC2)cc1	none
COc1ccc(/C=c2\sc3n(c2=O)CN(c2cccc(F)c2)CN=3)cc1	ST2 inh 35%
COc1ccc(OCCn2c(=N)n(CC(C)C)c3ccccc32)cc1	none
CC(=O)Nc1ccc(-c2nc3cc4sc(-c5ccc(NC(C)=O)cc5)nc4cc3s2)cc1	none

Bioassay records deposited in PubChem BioAssay by Paczesny and Yang Labs, IUPUI and University of Michigan.
